Measurements reported in the supplement of paper PMC10849652.
Of roughly 8,800 targets only a part is listed; those with a hit were picked by preference. About 0.5% of all pairs of compound and target were hits.

What follows are targets tested with COc1cc2ncnc(Nc3ccc(F)c(Cl)c3)c2cc1OCCCN1CCOCC1 [gefitinib] (assay: log2 fold change, soluble protein after heating vs DMSO (PISA); higher = thermal stabilisation; K562 lysate, 10 uM; active = over 0.2 and 3.5 SD of the protein, either way, in both replicates (recomputed)).
Method in brief: (§1)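 Following dounce homogenisation of K562 pellets in PBS pH 7.4 with 1 mM MgCl2, crude extract at 1 mg/mL protein was incubated for 30 min with 10 μM compound. Aliquots were then heated for 3 min over 48°C-58°C and pooled, NP-40 was added to 0.5% at 4°C, and soluble protein was recovered as the supernatant at 21,000xg for 90 min. Channel-sum-equalised TMTpro 16plex LC-MS/MS quantified this protein. Each value, from duplicates, is a log-two fold change in thermal stability relative to solvent controls.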

Chain of UniProt Q15125 (Q15125 whole entry, looked up): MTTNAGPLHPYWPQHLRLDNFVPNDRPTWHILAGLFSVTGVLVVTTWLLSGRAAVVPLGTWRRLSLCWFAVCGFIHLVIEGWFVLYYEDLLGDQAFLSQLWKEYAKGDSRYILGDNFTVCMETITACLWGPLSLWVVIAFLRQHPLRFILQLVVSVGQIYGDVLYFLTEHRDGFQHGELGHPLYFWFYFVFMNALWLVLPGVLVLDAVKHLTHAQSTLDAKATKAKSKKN
Chain of UniProt Q8N6R0 (Q8N6R0 whole entry, looked up): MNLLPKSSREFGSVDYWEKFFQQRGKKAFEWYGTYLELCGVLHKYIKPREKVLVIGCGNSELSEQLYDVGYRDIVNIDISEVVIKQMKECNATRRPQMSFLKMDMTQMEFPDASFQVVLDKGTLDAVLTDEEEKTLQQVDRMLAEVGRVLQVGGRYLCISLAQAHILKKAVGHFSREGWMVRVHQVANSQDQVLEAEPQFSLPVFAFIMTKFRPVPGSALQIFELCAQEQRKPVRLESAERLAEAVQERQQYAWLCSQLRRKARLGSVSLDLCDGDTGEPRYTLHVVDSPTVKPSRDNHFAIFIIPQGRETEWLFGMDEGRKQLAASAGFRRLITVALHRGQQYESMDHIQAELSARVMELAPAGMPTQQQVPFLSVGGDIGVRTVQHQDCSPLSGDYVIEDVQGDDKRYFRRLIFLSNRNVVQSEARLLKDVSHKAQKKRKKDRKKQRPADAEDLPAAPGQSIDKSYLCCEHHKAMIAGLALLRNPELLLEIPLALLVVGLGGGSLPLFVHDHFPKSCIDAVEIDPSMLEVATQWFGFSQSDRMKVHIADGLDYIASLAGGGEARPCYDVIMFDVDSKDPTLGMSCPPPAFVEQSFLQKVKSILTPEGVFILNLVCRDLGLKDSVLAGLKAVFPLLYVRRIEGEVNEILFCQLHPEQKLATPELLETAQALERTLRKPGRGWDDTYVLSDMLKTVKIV
Chain of UniProt Q8N5C7 (Q8N5C7 whole entry, looked up): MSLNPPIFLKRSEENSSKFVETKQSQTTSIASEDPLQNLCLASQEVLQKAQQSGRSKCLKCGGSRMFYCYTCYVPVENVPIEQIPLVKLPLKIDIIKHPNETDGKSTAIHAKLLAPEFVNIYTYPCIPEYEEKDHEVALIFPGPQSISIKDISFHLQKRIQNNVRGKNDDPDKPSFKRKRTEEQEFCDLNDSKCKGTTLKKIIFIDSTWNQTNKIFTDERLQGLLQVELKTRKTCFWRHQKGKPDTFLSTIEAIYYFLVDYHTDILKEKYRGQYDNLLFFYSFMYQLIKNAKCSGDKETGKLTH
Chain of UniProt Q8TB52 (Q8TB52 whole entry, looked up): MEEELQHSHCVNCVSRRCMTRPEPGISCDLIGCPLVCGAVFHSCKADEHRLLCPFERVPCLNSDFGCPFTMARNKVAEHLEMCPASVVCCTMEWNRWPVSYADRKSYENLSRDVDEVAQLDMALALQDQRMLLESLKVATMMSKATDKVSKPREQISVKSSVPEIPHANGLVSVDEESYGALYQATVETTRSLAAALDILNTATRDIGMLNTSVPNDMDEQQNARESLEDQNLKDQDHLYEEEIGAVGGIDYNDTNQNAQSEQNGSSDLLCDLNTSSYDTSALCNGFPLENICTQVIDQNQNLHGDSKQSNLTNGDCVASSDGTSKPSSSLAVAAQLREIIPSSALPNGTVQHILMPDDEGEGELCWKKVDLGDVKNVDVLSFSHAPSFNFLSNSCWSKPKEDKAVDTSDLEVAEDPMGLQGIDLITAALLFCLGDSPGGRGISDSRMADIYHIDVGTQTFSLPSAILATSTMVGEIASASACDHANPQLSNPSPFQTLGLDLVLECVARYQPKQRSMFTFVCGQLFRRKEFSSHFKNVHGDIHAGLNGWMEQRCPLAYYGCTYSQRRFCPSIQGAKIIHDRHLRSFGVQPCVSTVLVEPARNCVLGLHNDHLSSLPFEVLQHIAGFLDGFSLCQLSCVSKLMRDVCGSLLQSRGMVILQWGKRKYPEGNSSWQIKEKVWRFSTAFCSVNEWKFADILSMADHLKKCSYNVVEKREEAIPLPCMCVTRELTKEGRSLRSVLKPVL
Chain of UniProt Q9NZN4 (Q9NZN4 whole entry, looked up): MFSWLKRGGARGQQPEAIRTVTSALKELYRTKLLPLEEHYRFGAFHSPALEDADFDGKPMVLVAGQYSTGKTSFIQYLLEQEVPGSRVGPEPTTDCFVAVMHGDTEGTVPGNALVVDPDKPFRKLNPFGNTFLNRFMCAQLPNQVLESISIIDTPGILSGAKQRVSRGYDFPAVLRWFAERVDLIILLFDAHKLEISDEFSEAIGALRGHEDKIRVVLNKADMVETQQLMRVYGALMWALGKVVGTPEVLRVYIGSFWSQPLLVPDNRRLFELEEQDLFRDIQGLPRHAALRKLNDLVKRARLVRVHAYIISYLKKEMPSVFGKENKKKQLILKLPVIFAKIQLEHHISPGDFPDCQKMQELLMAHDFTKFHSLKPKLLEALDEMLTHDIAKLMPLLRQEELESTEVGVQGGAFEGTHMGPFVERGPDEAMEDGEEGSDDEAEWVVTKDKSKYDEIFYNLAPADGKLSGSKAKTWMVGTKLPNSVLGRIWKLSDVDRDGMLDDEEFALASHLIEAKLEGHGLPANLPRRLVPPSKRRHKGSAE
Chain of UniProt Q9NYY8 (Q9NYY8 whole entry, looked up): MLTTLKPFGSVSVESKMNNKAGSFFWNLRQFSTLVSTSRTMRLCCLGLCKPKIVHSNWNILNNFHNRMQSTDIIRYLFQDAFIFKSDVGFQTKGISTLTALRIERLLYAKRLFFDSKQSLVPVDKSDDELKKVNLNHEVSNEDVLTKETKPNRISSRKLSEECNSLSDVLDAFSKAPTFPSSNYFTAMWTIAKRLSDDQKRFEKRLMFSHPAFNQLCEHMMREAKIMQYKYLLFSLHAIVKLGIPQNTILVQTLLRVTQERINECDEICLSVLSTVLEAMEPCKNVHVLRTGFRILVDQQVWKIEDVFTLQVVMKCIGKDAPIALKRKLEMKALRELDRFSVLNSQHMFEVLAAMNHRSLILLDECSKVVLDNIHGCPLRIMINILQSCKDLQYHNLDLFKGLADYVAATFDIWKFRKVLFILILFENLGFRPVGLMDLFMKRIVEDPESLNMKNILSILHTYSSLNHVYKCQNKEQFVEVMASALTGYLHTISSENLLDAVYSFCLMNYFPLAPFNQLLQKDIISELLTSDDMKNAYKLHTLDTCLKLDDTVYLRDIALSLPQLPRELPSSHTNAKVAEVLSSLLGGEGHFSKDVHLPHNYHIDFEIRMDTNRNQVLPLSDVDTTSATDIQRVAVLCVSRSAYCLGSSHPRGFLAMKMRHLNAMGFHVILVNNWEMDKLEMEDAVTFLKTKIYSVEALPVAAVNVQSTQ
Chain of UniProt Q96RT1 (Q96RT1 whole entry, looked up): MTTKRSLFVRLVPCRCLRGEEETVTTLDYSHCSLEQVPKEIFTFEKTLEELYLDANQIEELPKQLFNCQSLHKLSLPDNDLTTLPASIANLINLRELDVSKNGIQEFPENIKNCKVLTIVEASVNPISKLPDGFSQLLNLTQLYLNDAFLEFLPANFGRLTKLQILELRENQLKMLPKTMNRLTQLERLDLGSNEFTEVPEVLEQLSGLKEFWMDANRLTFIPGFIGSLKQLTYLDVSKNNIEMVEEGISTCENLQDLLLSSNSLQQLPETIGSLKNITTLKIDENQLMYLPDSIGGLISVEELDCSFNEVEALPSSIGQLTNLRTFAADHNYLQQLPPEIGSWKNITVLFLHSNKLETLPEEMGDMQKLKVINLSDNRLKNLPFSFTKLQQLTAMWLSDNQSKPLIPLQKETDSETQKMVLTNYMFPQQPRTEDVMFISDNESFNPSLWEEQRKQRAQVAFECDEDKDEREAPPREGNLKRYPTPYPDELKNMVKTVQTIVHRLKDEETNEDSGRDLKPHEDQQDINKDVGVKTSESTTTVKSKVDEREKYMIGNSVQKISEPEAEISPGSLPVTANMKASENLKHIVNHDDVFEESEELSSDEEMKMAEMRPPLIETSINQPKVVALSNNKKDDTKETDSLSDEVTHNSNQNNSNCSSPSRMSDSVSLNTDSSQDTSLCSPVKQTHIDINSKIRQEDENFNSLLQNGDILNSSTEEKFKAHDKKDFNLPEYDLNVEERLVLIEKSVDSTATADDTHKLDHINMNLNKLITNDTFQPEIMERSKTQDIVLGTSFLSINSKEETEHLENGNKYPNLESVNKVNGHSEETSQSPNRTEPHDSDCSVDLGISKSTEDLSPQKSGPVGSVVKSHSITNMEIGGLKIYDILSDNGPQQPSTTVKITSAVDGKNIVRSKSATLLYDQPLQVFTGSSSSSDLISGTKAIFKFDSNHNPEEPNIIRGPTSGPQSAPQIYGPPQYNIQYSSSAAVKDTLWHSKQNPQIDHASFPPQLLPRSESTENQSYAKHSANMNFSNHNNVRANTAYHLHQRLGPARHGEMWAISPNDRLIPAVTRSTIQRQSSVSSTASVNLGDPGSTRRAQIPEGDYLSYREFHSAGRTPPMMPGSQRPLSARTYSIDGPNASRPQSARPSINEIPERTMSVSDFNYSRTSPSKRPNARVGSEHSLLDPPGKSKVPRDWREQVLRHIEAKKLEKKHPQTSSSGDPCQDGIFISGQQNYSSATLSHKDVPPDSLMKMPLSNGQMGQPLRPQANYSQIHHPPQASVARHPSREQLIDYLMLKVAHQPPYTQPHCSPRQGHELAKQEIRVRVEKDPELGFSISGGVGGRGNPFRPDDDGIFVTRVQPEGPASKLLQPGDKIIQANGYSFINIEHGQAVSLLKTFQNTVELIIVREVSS
Chain of UniProt O95571 (O95571 whole entry, looked up): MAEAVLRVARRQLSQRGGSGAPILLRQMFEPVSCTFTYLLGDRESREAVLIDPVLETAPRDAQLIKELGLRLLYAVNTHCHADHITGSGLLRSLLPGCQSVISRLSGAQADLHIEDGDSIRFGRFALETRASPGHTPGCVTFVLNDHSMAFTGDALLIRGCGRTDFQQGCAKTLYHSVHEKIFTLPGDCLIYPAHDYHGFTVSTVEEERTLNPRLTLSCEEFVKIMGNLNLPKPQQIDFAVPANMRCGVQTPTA
Chain of UniProt P62942 (P62942 whole entry, looked up): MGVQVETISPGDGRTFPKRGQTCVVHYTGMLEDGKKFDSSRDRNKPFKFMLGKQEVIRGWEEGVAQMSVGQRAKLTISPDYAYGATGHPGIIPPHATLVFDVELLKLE

log2 fold change, inactive:
FARSA (UniProt Q9Y285) -0.014
FECH isoform 2 (UniProt P22830) 0.503
EBP (UniProt Q15125) 0.04
EP300 (UniProt Q09472) -0.054
EP400 isoform 5 (UniProt Q96L91) -0.055
ESRRA (UniProt P11474) 0.07
DUS2 (UniProt Q9NX74) 0.026
GCLM (UniProt P48507) -0.023
GGT7 (UniProt Q9UJ14) 0.055
EMP3 (UniProt P54852) -0.071
FANCI (UniProt Q9NVI1) -0.002
FAM118B (UniProt Q9BPY3) 0.016
GFPT1 (UniProt Q06210) -0.013
FKBP1A (UniProt P62942) -0.003
EDARADD (UniProt Q8WWZ3) 0.043
FIBP (UniProt O43427) -0.005
EHD2 (UniProt Q9NZN4) -0.04
FADS1, A0A0A0MR51 -0.001
GALNT2 (UniProt Q10471) -0.021
FASTKD5 (UniProt Q7L8L6) -0.018
FBLL1 (UniProt A6NHQ2) 0.035
DTWD1 (UniProt Q8N5C7) -0.006
GGA2 (UniProt Q9UJY4) -0.025
FYB1 isoform 3 (UniProt O15117) -0.029
DYRK1A (UniProt Q13627) 0.007
DUS3L (UniProt Q96G46) -0.005
ERI1 (UniProt Q8IV48) -0.007
FBXO9 (UniProt Q9UK97) 0.04
ERBIN isoform 8 (UniProt Q96RT1) 0.03
ENY2 (UniProt Q9NPA8) -0.016
EEF1AKNMT (UniProt Q8N6R0) -0.031
EEF1A1, A0A087WVQ9 -0.054
ETHE1 (UniProt O95571) -0.14
FBXO22 (UniProt Q8NEZ5) 0.017
FASTKD2 (UniProt Q9NYY8) 0.021
FBXO30 (UniProt Q8TB52) 0.029

The targets below were run with CS(=O)(=O)CCNCc1ccc(-c2ccc3ncnc(Nc4ccc(OCc5cccc(F)c5)c(Cl)c4)c3c2)o1 [lapatinib] in the same assay as above.
Method in brief: as §1

log2 fold change, inactive:
FARSA (UniProt Q9Y285) -0.028
FECH isoform 2 (UniProt P22830) -0.099
EBP (UniProt Q15125) -0.044
EP300 (UniProt Q09472) 0.062
EP400 isoform 5 (UniProt Q96L91) 0.052
ESRRA (UniProt P11474) 0.026
DUS2 (UniProt Q9NX74) -0.033
GCLM (UniProt P48507) -0.006
GGT7 (UniProt Q9UJ14) -0.024
EMP3 (UniProt P54852) 0
FANCI (UniProt Q9NVI1) -0.015
FAM118B (UniProt Q9BPY3) 0.022
GFPT1 (UniProt Q06210) -0.001
FKBP1A (UniProt P62942) -0.011
EDARADD (UniProt Q8WWZ3) -0.037
FIBP (UniProt O43427) -0.016
EHD2 (UniProt Q9NZN4) -0.047
FADS1, A0A0A0MR51 0.203
GALNT2 (UniProt Q10471) -0.016
FASTKD5 (UniProt Q7L8L6) -0.025
FBLL1 (UniProt A6NHQ2) 0.014
DTWD1 (UniProt Q8N5C7) -0.049
GGA2 (UniProt Q9UJY4) -0.024
FYB1 isoform 3 (UniProt O15117) 0.045
DYRK1A (UniProt Q13627) -0.024
DUS3L (UniProt Q96G46) -0.009
ERI1 (UniProt Q8IV48) 0.037
FBXO9 (UniProt Q9UK97) -0.334
ERBIN isoform 8 (UniProt Q96RT1) -0.011
ENY2 (UniProt Q9NPA8) 0.025
EEF1AKNMT (UniProt Q8N6R0) -0.006
EEF1A1, A0A087WVQ9 0.028
ETHE1 (UniProt O95571) 0.049
FBXO22 (UniProt Q8NEZ5) -0.035
FASTKD2 (UniProt Q9NYY8) -0.028
FBXO30 (UniProt Q8TB52) -0.015
